Compound activity as filed in PubChem.
G9a block = G9a (human) methyltransferase inhibition; Q96KQ7; G9a H3K9 monomethylation, AlphaScreen, 2 h; Potency, µM (top dose mostly 102 µM), for inactives: top-dose activity, negative = inhibition, most hits filed as inhibitors; 350,000 tested, 8.8% active; also: % is scaled to controls: 0 for no effect and ±100 for the full control effect; nearly all actives have a fitted effect of over 75% in size
Target sequence (Q96KQ7 913-1193 limits assumed): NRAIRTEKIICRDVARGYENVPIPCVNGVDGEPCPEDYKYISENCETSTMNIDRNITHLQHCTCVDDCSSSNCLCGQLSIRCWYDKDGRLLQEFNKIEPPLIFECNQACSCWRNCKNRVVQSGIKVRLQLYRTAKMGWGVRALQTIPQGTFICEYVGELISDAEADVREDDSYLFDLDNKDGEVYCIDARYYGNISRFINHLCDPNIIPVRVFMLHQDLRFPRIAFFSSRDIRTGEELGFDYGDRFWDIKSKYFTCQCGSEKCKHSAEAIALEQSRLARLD
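AlphaScreen detection with an anti-monomethyl H3K9 antibody quantified product after a 2 h room-temperature reaction containing 500 nM biotinylated H3K9 peptide, 20 µM SAM and 20 nM enzyme, which had been preincubated 15 min with compound.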
BAZ2B inh = blocks human BAZ2B. Q9UIF8. AlphaScreen BAZ2B-H3K14Ac peptide displacement. Potency, µM (highest dose often 114 µM), for the others: top-dose activity change, negative = inhibition, actives largely listed as inhibitors. 360,000 tested, 4.4% active; also: % is scaled to controls: 0 for no effect and ±100 for the full control effect; nearly all actives have a fitted effect of over 60% in size
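AlphaScreen displacement of biotin-H3(5-23)K14Ac peptide (50 nM final) from BAZ2B (50 nM final) in PBS pH 7.4, 0.01% Tween-20; complex preformed 30 min RT, then compounds (top 110 uM) 30 min RT, beads 20 min dark.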
L3MBTL1 inh = L3MBTL1 (human) inhibition; AlphaScreen L3MBTL1–H3K9me1 peptide binding; Potency, µM (titrated, usually from 57.1 µM), inactives show at the top dose activity, negative = inhibition, hits mostly inhibitors; 230,000 tested, 0.66% active; AID 485360; also: % is scaled to controls: 0 for no effect and ±100 for the full control effect; nearly all actives have a fitted effect of over 60% in size
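AlphaScreen proximity signal between nickel-chelate acceptor and streptavidin donor beads (final 10 ug/mL) reports binding of 50 nM L3MBTL1 to 75 nM biotin-H3 K9me1 peptide; complex incubated with compounds 30 min at room temperature; cefsulodin titration as control.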
HP1b binding inh = inhibitors of HP1-beta chromodomain binding to methylated histone tails. P83916. AlphaScreen HP1-beta / biotin-H3K9me3 peptide binding. Potency, µM (top dose mostly 114 µM), inactives show at the top dose activity change, negative = inhibition, hits mostly inhibitors. 390,000 tested, 0.56% active; also: nearly all actives have a fitted effect of over 70% in size
Target sequence (P83916 whole entry, looked up): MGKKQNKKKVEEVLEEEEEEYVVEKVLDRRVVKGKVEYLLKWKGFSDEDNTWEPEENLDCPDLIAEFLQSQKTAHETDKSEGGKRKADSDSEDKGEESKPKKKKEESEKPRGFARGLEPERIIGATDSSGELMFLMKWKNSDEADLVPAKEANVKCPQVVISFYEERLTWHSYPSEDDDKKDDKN
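HP1-beta protein (50 nM final) preincubated 30 min at room temperature with biotinylated H3(1-18)K9me3 peptide (50 nM) in PBS pH 7.4, 0.01% Tween-20, then compound added for 30 min. AlphaScreen streptavidin donor/nickel chelate acceptor beads (10 ug/mL final), 30 min dark, luminescence read.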
JMJD2A Tudor inh = blocks the human JMJD2A Tudor domain; O75164; AlphaScreen JMJD2A-Tudor / H3K4me3 peptide binding; Potency, µM (doses to about 114 µM), without a hit: at the highest dose activity change, negative = inhibition, most hits filed as inhibitors; 390,000 tested, 4.4% active; AID 504339; also: % is scaled to controls: 0 for no effect and ±100 for the full control effect; nearly all actives have a fitted effect of over 50% in size
An asterisk follows results filed as active; u = inconclusive; x = no result given; [ ] = dose if it differs, or a comment. Rows were chosen to be rich in hits. Some 11% of all compounds tested hit in one or more screens of this group. Calls follow the shape of the dose curve; as a rule, active = well fitted inhibition curve with a large enough effect; inconclusive = small, poorly fitted or top-dose-only effect; inactive = no such curve, though single readings can be large or run the other way. Potency is read from the fitted curve at half-maximal effect.

SMILES	G9a block	BAZ2B inh	L3MBTL1 inh	HP1b binding inh	JMJD2A Tudor inh
O=C(CCCC(=O)N1CCCc2ccccc21)N1CCCc2ccccc21	21%	10%	6%	27%	-9%
CCOC(=O)NC(N(O)c1cccc(Cl)c1)C(Cl)(Cl)Cl (centres undefined)	40µM*	-29%	-4%	-11%	-26%
CCCC(C(=O)O)n1c(O)c(C=C2N=c3ccccc3=N2)sc1=S (centres undefined)	u	-32%	-15%	-2%	20µM*
CC1CC(C)(C)NC(=S)N1CCC(=O)NCCc1ccc(Cl)cc1 (centres undefined)	50µM*	-4%	21%	13%	-15%
Cc1c(C)n(Cc2ccc(F)cc2)c2ccc(C(=O)NCCCN3CCOCC3)cc12	x	28µM*	x	u	45µM*
Cc1cc2nc(C)n(CCCNC(=O)Nc3cccc4ccccc34)c2cc1C	-27%	-11%	x	4%	50µM*
Cc1ccc(NC(=O)NCc2c(-n3cccc3)sc3c2CCCC3)c(Cl)c1	-4%[59 µM]	u	x	35%	-6%
CCOc1ccc(/C=C/c2nc(C#N)c(Nc3ccc(OC)cc3)o2)cc1	-6%[59 µM]	-22%	x	17%	-19%
O=C(Nc1nc(N2C(=O)c3ccccc3C2=O)n(-c2ccccc2)n1)c1ccccc1	-12%	u	38%	32%	u
CN1CCN(Cc2nc3ccccc3c(=O)n2Cc2nc(-c3ccccc3F)cs2)CC1	35µM*	-29%	-7%	-7%	-22%
CC(=O)c1ccccc1OCCCCN1CCCCC1	25µM*	u	-6%	u	25µM*
Cc1nnc2n(Cc3ccccc3)c(=O)c3c4c(sc3n12)CCCC4	-3%[59 µM]	2%	x	x	x
O=S(=O)(Cc1ccccc1)N1CCN(Cc2c(F)cccc2Cl)CC1	35µM*	-2%	-1%	23%	0%
COc1ccc(N2CC(C(=O)Nc3ccccc3C(=O)NCc3ccco3)CC2=O)cc1 (centres undefined)	-1%[12.7 µM]	-4%	6%	22%	-8%
Cc1cccc(NC(=O)C2CCN(c3nnc(-n4c(C)ccc4C)s3)CC2)c1C	6%[59 µM]	-15%	x	58%	-14%
COc1ccccc1NC(=O)CSc1nc2ccccc2c2nc(-c3ccccc3)nn12	6%[59 µM]	-2%	x	28%	32µM*
CC1CCc2c(sc3ncnc(SCC(=O)c4ccccc4)c23)C1 (centres undefined)	18%[59 µM]	4%	-11%	8%	0%[11.4 µM]
Cc1c(C(=O)N(Cc2cccc(Cl)c2)Cc2ccco2)oc2ccccc12	34%[59 µM]	42%	x	89%	28%
CCOC(=O)N1CCc2c(sc(N)c2C#N)C1	20µM*	-25%	-7%	20%	-20%
COc1ccc(-c2ccc(N(C)C)cc2)cc1C1C2C=CCCC2(C)C(=O)N1Cc1ccccc1 (centres undefined)	x	x	x	u	8.9µM*
COc1cnc(-c2ccccc2)nc1Oc1cccc(C)c1	41%[12.7 µM]	77%	14%	170%	80%
CCOC(=O)c1ccc2c(c1)nc(SCC(=O)c1cc3ccccc3o1)n2CC	79µM*	-4%	x	32%	-19%
CCn1c(-c2cc(-c3ccccc3OC)nc3ccccc23)n[nH]c1=S	2.8µM*	-39%	3%	22%	56µM*
COC(=O)c1cc2oc3ccccc3c2n1CC(=O)Nc1ccc(OC)c(OC)c1	2%[59 µM]	-1%	x	32%	-18%
O=C1C=C(c2ccc(C(=O)O)c(Cl)c2)C[C@@H](c2ccc3c(c2)OCO3)C1	x	x	-16%	20%	71µM*
SMILES	G9a block	BAZ2B inh	L3MBTL1 inh	HP1b binding inh	JMJD2A Tudor inh
Cc1c(N)cc(N)cc1C(=O)O	79µM*	-35%	x	1%	-12%
CCOC(=O)C1CN(c2cc3c(cc2F)c(=O)c(C(=O)O)cn3CC)OC1C(=O)OCC (centres undefined)	40µM*	u	11%	13%	56µM*
COc1ccc(OC)c(S(=O)(=O)N2Cc3ccccc3CC2C(=O)Nc2ccc(C(C)=O)cc2)c1 (centres undefined)	-11%[59 µM]	-17%	x	-4%	-24%
O=C(Nc1cccc(C(=O)N2CCN(c3ccc(Cl)cc3)CC2)c1)c1nsc2ccccc12	-28%[59 µM]	-4%	x	5%[57 µM]	-24%
COc1ccc(S(=O)(=O)NCc2ccccn2)cc1NC(=O)c1ccc(C)cc1	-7%	-37%	17%	16%	6.3µM*
Cc1ccc(-n2nc(C(=O)N3CCCCC3)c(=O)n(C)c2=O)cc1	8%[59 µM]	-2%	x	9%[57 µM]	-19%
CCc1ccc(CNC(=O)Cn2nc(C)c3nn(-c4ccc(Cl)cc4)c(C)c3c2=O)cc1	1%[59 µM]	2%	x	19%[57 µM]	-4%
CC(C)(C)c1ccc(C(=O)NC(=S)NCc2ccco2)cc1	-22%	-30%	x	-3%	-11%
Cc1nc2ccccc2c(=O)n1C1CCCCCC1	-2%[59 µM]	9%	1%	73%	-5%[11.4 µM]
O=C1N=C(c2ccccc2)S/C1=C\c1cccs1	1.4µM*	u	x	-74%	22µM*
O=C(CSc1n[nH]c(-c2ccccn2)n1)Nc1ccc(Cl)cc1	35%	5µM*	x	56%	10µM*
N#C/C(=C\c1ccc(N2CCCCC2)o1)C(=O)Nc1cccc(Br)c1	u	-10%	-15%	-4%	-1%
CCc1noc(C)c1C(=O)Nc1cc(S(=O)(=O)N2CCOCC2)ccc1OC(C)C	13µM*	-7%	3%	13%	-16%
Cc1oc(/C=N/NC(=O)CN(c2ccccc2Cl)S(C)(=O)=O)cc1Br	u	u	-12%	-17%	u
COc1ccc(-c2nn3c(-c4cc(-c5ccccc5)n[nH]4)nnc3s2)cc1	x	x	x	31%[57 µM]	-7%[57.1 µM]
N#Cc1c(-c2ccncc2)c2c([nH]c1=S)CCCC2	2.2µM*	u	-3%	-30%	2.2µM*
CN(C)c1ccc(C(CNC(=O)c2ccc(-c3ccccc3)cc2)N2CCOCC2)cc1 (centres undefined)	14µM*	35µM*	-9%	x	x
CN(C)c1ccc(-n2cccc2/C=C/[N+](=O)[O-])cc1	22µM*	16µM*	x	45µM*	25µM*
Cc1nnc(C)c2c(C)n(-c3ccc(Cl)c(N)c3)c(C)c12	56µM*	-33%	x	-9%	u
COc1ccc(C2c3sc(=O)[nH]c3SC3C4CCC(C4)C23)cc1 (centres undefined)	u	u	-10%	-7%	-30%
CCOC(=O)N1CCN(C(=O)CCCn2c(=S)[nH]c3ccsc3c2=O)CC1	32µM*	u	x	19%	22µM*
